Test results published in PubChem BioAssay AID1159580 (chemical genetic matrix, 2015).
Among all 5,500 compounds or so, about 2,000 (36%) were called active. About 18% were inconclusive and are not listed. Cut-off read from the data, not from the text of the source: active = normalized growth mostly below about 0.91 (no sharp cut-off); inconclusive = no clear call, values can overlap the other calls; inactive = mostly above about 0.92. Some of the results follow.

Experiment: chemical genetic growth profiling, strain panel (AID 1159580);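 note: tested at 20 µM; growth read once vehicle control cultures reached saturation at 30 °C; 1 = growth at the plate median or of vehicle wells; lower values mean less growth of the strain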
Conditions: S. cerevisiae deletion strains, growth OD
[1] = locus YDL101C, strain DUN1, active compounds read low
[2] = locus YHR030C, strain SLT2, active compounds read low
[3] = locus YAL013W, strain DEP1, active compounds read low
[4] = locus YBR229C, strain ROT2, active compounds read low
[5] = locus YCL061C, strain MRC1, active compounds read low
[6] = locus YDR150W, strain NUM1, active compounds read low
[7] = locus YEL061C, strain CIN8, active compounds read low
[8] = locus YGR078C, strain PAC10, active compounds read low
[9] = locus YHR087W, strain rtc3, active compounds read low
[10] = locus YJL187C, strain SWE1, active compounds read low
[11] = locus YJR043C, strain POL32, active compounds read low
[12] = locus YJR075W, strain HOC1, active compounds read low
[13] = locus YKL190W, strain CNB1, active compounds read low
[14] = locus YLR039C, strain RIC1, active compounds read low
[15] = locus YLR058C, strain SHM2 (second series), active compounds read low
[16] = locus YLR085C, strain ARP6, active compounds read low
[17] = locus YLR262C, strain YPT6, active compounds read low
[18] = locus YML094W, strain GIM5, active compounds read low
[19] = locus YMR219W, strain ESC1, active compounds read low
[20] = locus YMR263W, strain SAP30, active compounds read low
[21] = locus YMR307W, strain GAS1, active compounds read low
[22] = locus YNL153C, strain GIM3, active compounds read low
[23] = locus YNL298W, strain CLA4 (second series), active compounds read low
[24] = locus YNL322C, strain KRE1, active compounds read low
[25] = locus YNR030W, strain Alg12, active compounds read low
[26] = locus YOL006C, strain TOP1, active compounds read low
[27] = locus YPL055C, strain LGE1, active compounds read low
[28] = locus YPL241C, strain CIN2, active compounds read low
[29] = locus YPR135W, strain CTF4, active compounds read low
[30] = locus YGR229C, strain SMI1, active compounds read low

Measured: normalized growth

Cc1c(S(=O)(=O)c2ccc(Cl)cc2)csc1C(=O)NNc1cccc(Cl)c1
inactive: locus YAR019C, strain CDC15, active compounds read low 0.964 | locus YBL105C, strain PKC1, active compounds read low 0.958 | locus YBR135W, strain CKS1, active compounds read low 0.96 | locus YBR136W, strain MEC1, active compounds read low 0.962 | locus YBR160W, strain CDC28, active compounds read low 0.957 | locus YDL017W, strain CDC7, active compounds read low 0.967 | locus YDL028C, strain MPS1, active compounds read low 0.97 | [1] 0.978 | locus YDL108W, strain KIN28, active compounds read low 0.973 | locus YDL132W, strain cdc53, active compounds read low 0.954 | locus YDL214C, strain PRR2, active compounds read low 0.826 | locus YDR052C, strain DBF4, active compounds read low 0.953 | locus YDR054C, strain cdc34, active compounds read low 0.947 | locus YDR226W, strain ADK1, active compounds read low 0.959 | locus YDR477W, strain SNF1, active compounds read low 0.769 | locus YER133W, strain GLC7, active compounds read low 0.864 | locus YFL009W, strain cdc4, active compounds read low 0.962 | locus YFL029C, strain CAK1, active compounds read low 0.959 | locus YFR003C, strain YPI1, active compounds read low 0.967 | locus YFR028C, strain CDC14, active compounds read low 0.948 | locus YGR040W, strain KSS1, active compounds read low 0.811 | locus YGR052W, strain FMP48, active compounds read low 0.71 | locus YGR092W, strain DBF2, active compounds read low 0.783 | [2] 0.884 | locus YHR079C, strain IRE1, active compounds read low 1.01 | locus YHR082C, strain KSP1, active compounds read low 0.958 | locus YHR205W, strain SCH9, active compounds read low 0.907 | locus YIL147C, strain SLN1, active compounds read low 0.972 | locus YJL095W, strain BCK1, active compounds read low 0.679 | locus YJL128C, strain PBS2, active compounds read low 0.968 | locus YJL157C, strain FAR1, active compounds read low 0.886 | locus YJR016C, strain ILV3, active compounds read low 0.968 | locus YJR066W, strain TOR1 (second series), active compounds read low 0.684 | locus YJR066W, strain TOR1, active compounds read low 0.872 | locus YKL048C, strain ELM1, active compounds read low 0.947 | locus YKL067W, strain YNK1, active compounds read low 0.879 | locus YKL101W, strain HSL1, active compounds read low 0.948 | locus YKL193C, strain SDS22, active compounds read low 0.963 | locus YKL203C, strain TOR2, active compounds read low 0.954 | locus YLR133W, strain CKI1, active compounds read low 0.81 | locus YLR403W, strain SFP1, active compounds read low 0.877 | locus YML070W, strain DAK1, active compounds read low 0.823 | locus YMR001C, strain CDC5, active compounds read low 0.961 | locus YMR205C, strain PFK2 (second series), active compounds read low 0.91 | locus YMR277W, strain FCP1, active compounds read low 0.96 | locus YNL006W, strain LST8, active compounds read low 0.963 | locus YNL020C, strain ARK1, active compounds read low 0.941 | locus YNL161W, strain CBK1, active compounds read low 0.955 | locus YNL183C, strain NPR1, active compounds read low 0.911 | locus YNL207W, strain RIO2, active compounds read low 0.969 | locus YNL222W, strain SSU72, active compounds read low 0.961 | locus YNL307C, strain MCK1 (second series), active compounds read low 0.743 | locus YOL078W, strain AVO1, active compounds read low 0.965 | locus YOL136C, strain PFK27, active compounds read low 0.889 | locus YOR119C, strain RIO1, active compounds read low 0.905 | locus YOR231W, strain MKK1, active compounds read low 0.942 | locus YOR329C, strain SCD5, active compounds read low 0.969 | locus YPL031C, strain PHO85, active compounds read low 0.852 | locus YPL153C, strain RAD53, active compounds read low 0.857 | locus YPL204W, strain HRR25, active compounds read low 0.897 | locus YPL209C, strain IPL1, active compounds read low 0.955 | locus YPR025C, strain CCL1, active compounds read low 0.962 | locus YPR106W, strain ISR1, active compounds read low 0.971 | locus YPR111W, strain DBF20, active compounds read low 0.952 | strain NNK1, active compounds read low 0.966 | strain TSCII, active compounds read low 0.957
active: locus YER123W, strain YCK3, active compounds read low 0.574 | locus YFR019W, strain FAB1, active compounds read low 0.653 | locus YLR113W, strain HOG1, active compounds read low 0.675 | locus YPL256C, strain CLN2, active compounds read low 0.733

Cc1c(S(=O)(=O)c2ccc(Cl)cc2)csc1C(=O)Nc1ccc(N2CCOCC2)c(Cl)c1
inactive: [3] 0.992 | [4] 1.03 | [5] 1.05 | [1] 1.06 | [6] 1.05 | [7] 1.03 | [8] 1.07 | [2] 1.06 | [9] 0.999 | [10] 1.03 | [11] 1.03 | [13] 0.982 | [14] 0.992 | [15] 0.989 | [16] 0.947 | [17] 1.12 | [18] 0.988 | [19] 1 | [20] 1.03 | [21] 1.03 | [22] 1.06 | [23] 0.999 | [24] 0.991 | [25] 0.995 | [26] 1.03 | [27] 1.05 | [28] 0.984 | [29] 1.13
active: [12] 1.15 [resistant]

Cc1c(S(=O)(=O)c2ccc(Cl)cc2)csc1S(=O)(=O)N/N=C\c1c(Cl)cccc1Cl
inactive: [3] 1 | [4] 1.01 | [1] 1.02 | locus YDL134C, strain PPH21, active compounds read low 0.996 | [6] 0.948 | [7] 0.991 | [8] 1.01 | [30] 1 | [2] 1.02 | [9] 0.998 | [11] 1.01 | [12] 1.03 | [13] 1 | [14] 1 | [15] 1.01 | [16] 1.04 | [17] 1 | [18] 0.988 | [19] 1.01 | [20] 0.984 | [21] 1.04 | [22] 1 | [23] 1.03 | [24] 1 | [25] 1.01 | [26] 1.03 | [27] 0.886 | [28] 0.993 | [29] 1

Cc1cscc1S(=O)(=O)c1ccc(Cl)cc1
inactive: [3] 0.991 | [4] 0.969 | [5] 0.97 | [1] 0.966 | [6] 0.929 | [7] 0.98 | [8] 0.958 | [30] 0.981 | [2] 0.821 | [9] 0.974 | [10] 1 | [11] 0.958 | [12] 0.922 | [13] 0.991 | [14] 0.819 | [15] 0.975 | [16] 0.967 | [17] 0.833 | [18] 0.969 | [19] 0.978 | [20] 0.953 | [21] 0.855 | locus YNL128W, strain TEP1, active compounds read low 0.994 | [22] 0.945 | [23] 0.961 | [24] 0.975 | [25] 0.95 | [26] 0.904 | [27] 0.898 | [28] 0.953 | [29] 0.765
